Compound activity (PubChem)
TSG101-PTAP inh: blocks PTAP binding to human TSG101, validation | Q99816 | 44,000 tested, under 10 active | Fluorescence polarization, FITC-PTAP peptide/Tsg101, 20 min | Potency, µM (doses to about 115 µM), actives largely listed as inhibitors; note: 0% is about no effect
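Steps: Tsg101 binding domain (10 uM final) in HEPES pH 7.5/NaCl/Tween 20/EDTA/TCEP; add compound; add FITC-PTAP peptide (50 nM final); incubate 20 min r.t.; read polarization.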
HTT-AS act: activates huntingtin-antisense promoter activity; HEK293 HTT-AS promoter firefly luciferase reporter, 24 h; response scale: percent change from vehicle, -100% = no light; Potency, µM (top dose mostly 57.5 µM), for inactives: at the top dose activity change, positive = activation, hits mostly activators; actives 0.24% (n = 48,000); AID 1508624; note: nearly all actives have a fitted effect of over 55% in size
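Luminescence was read after Dual-Glo reagent and a 10 min room-temperature incubation. Values were normalized to vehicle (0% activity) and zero RLU (-100% activity). Reporter HEK293 cells had been exposed to compounds (up to 57.5 uM final) for 24 h.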
HTT promoter inh: inhibitors of huntingtin promoter activity; HEK293 HTT promoter firefly luciferase reporter, 24 h; Potency, µM (doses to about 57.5 µM), inactives show at the highest dose activity change, negative = inhibition, actives largely listed as inhibitors; actives 0.93% (n = 48,000); AID 1508623; note: nearly all actives have a fitted effect of over 50% in size
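Firefly luciferase readout (Dual-Glo, 10 min RT) after 24 h, 37 °C compound exposure (final up to 57.5 uM) of HEK293 reporter cells cultured 24 h beforehand; PTC124 at 50 uM final as control inhibitor; activity scaled vehicle 0%, zero RLU -100%.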
FH mod: Identification of activators of human fumarate hydratase by quantitative high-throughput screening | Fumarate hydratase, mitochondrial (Homo sapiens), P07954 | FH coupled MDH/diaphorase resazurin fluorescence, 15 min | Potency, µM (doses to about 79.9 µM), without a hit: at the top dose activity change, negative = inhibition, most hits filed as inhibitors | actives 0.22% (n = 54,000) | AID 1347055, 2019; note: % is set by controls: 0 for no effect and ±100 for the full control effect; the screen sought activators but most active calls are inhibition curves; nearly all actives have a fitted effect of over 45% in size
Target sequence (P07954 whole entry, looked up): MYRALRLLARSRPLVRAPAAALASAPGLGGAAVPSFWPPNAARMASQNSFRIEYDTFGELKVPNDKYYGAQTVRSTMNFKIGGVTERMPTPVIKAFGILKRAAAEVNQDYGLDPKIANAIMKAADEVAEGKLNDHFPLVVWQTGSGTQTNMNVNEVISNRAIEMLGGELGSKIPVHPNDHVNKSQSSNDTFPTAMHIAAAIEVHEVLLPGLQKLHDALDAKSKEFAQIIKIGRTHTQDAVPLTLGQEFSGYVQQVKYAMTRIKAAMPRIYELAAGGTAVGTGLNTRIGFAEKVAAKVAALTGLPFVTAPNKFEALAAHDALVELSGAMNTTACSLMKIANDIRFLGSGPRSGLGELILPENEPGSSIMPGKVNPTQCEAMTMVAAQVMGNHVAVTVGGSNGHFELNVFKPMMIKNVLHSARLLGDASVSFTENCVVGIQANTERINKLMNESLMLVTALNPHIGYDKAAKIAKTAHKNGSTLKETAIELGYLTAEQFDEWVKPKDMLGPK
The depositor's hits bear a star; i = inactive; ? = inconclusive; nt = no result shown; ! = not active in a repeat; [ ] = dose if it differs, or a comment. Hits are enriched below; roughly 1.3% of the tested compounds scored in any of these assays. Calls come from the whole dose curve; as a rule, active = well fitted curve in the direction sought with a large enough effect; inconclusive = small, poorly fitted or top-dose-only effect, or another doubt; inactive = no such curve, though single readings can be large; an effect the other way counts as inactive or inconclusive. Potency is the fitted concentration of half-maximal effect.

SMILES	TSG101-PTAP inh	HTT-AS act	HTT promoter inh	FH mod
CCOc1ccc(-c2nc(CSCC(=O)N3CCN(c4cccc(C(F)(F)F)c4)CC3)c(C)o2)cc1	i	-52%	16µM*	?
Cc1ccc(NC(=O)c2cnc3cc(C)ccn3c2=O)c(C)c1	i	3.5µM*	58%	-4%
Cc1ccc2nc(NC(=O)c3cc(=O)c4cc(C)c(C)cc4o3)sc2c1	i	0%	-13%	2%
O=C(Nc1noc2ccccc12)c1cccc(F)c1	i	2µM*	67%	-22%
O=S(=O)(c1ccccc1)N1CCC(c2ccncc2)CC1	i	-43%	?	-29%
COc1ccccc1CCNC(=O)C(=O)NCC(c1cccnc1)N1CCN(c2ccccc2)CC1 (stereo unspecified)	i	-44%	13µM*	-7%
Fc1ccc(Nc2nc3nonc3nc2Nc2cccc(C(F)(F)F)c2)cc1	i	-95%	1.3µM*	?
Cc1nn2c(=O)cc(COC(=O)c3cccc(NC(=O)COc4ccccc4C)c3)nc2s1	i	-90%	3.2µM*	?
Cc1ccc(Cl)cc1N1CCN(C(=O)C2CCCN(Cc3nc(-c4cccc(Cl)c4)oc3C)C2)CC1 (stereo unspecified)	i	-46%	35µM*	?
CN(Cc1ccc(C(=O)O)cc1)c1ccc(OCc2c(-c3c(Cl)cccc3Cl)noc2C2CC2)nc1C(F)(F)F	nt	nt	nt	16µM*
COc1ccccc1CNC(=O)C(=O)NCC(c1cccnc1)N1CCN(c2ccc(F)cc2)CC1 (stereo unspecified)	i	-46%	?	-6%
Cc1cccc(-n2c(C)cc(C(=O)C(=O)Nc3ccccc3F)c2C)c1C	i	-20%	8.9µM*	-25%
O=C(O)c1cccnc1Nc1cccc(C(F)(F)F)c1	nt	-15%	-5%	-16%[53.3 µM]
CCOC(=O)c1ccc(N2C(=O)c3n[nH]c(-c4cccs4)c3C2c2ccc(CC)cc2)cc1 (stereo unspecified)	i	-81%	20µM*	?
COc1ccc(Nc2c3c(nc4ccc(NC(=O)/C=C/c5cc(OC)c(OC)c(OC)c5)cc24)CCCC3)cc1OC	i	-77%	32µM*	?
CCOCc1cc(CN2CCN(c3ccccc3OC)CC2)c(O)c2ncccc12	i	-36%	11µM*	?
Clc1ccccc1-c1nc(-c2ccncc2)no1	nt	?	30%	-22%[53.3 µM]
Cc1nc2cc(-c3cccc(F)c3)nn2c(C)c1CCC(=O)Nc1ccccc1C(N)=O	i	-71%	2.2µM*	11%
CC1CCc2nc3ncn(Cc4ccc(Cl)cc4)c(=O)c3cc2C1 (stereo unspecified)	i	3.2µM*	47%	-1%
CC(C)NC(=O)C1CCN(C(=O)c2cc3sccc3n2Cc2ccc(Cl)cc2)CC1	i	-60%	8.9µM*	-1%
COc1c(N2CC3CCCNC3C2)c(F)cc2c(=O)c(C(=O)O)cn(C3CC3)c12 (stereo unspecified)	nt	nt	nt	-5%
CCc1cccc(NS(=O)(=O)c2ccc(-n3cccn3)cc2)c1	i	-40%	35µM*	-13%
O=c1c2cc3c(nc2ncn1Cc1ccc(Cl)cc1)CCCC3	i	1%	2%	-8%
COc1ccc(C(=O)N2CCN(c3nc4c(OC)cccc4s3)CC2)cc1OC	i	-26%	28µM*	4%
CCc1ccccc1NC(=O)c1ccc2[nH]c(C)c(C)c2c1	i	8.9µM*	54%	-16%
SMILES	TSG101-PTAP inh	HTT-AS act	HTT promoter inh	FH mod
C=C1C(OC(C)=O)CCC2(C)CCC(C(C)(C)O)CC12 (stereo unspecified)	nt	nt	nt	-1%
Cc1cc(Nc2cc(N3CCN(C)CC3)nc(/C=C/c3ccccc3)n2)n[nH]1	nt	nt	nt	-11%
CCOP(=O)(Cc1ccc(C(=O)Nc2ccc(Br)cc2C#N)cc1)OCC	nt	nt	nt	-2%[53.3 µM]
NS(=O)(=O)c1cccc2c1c([N+](=O)[O-])cc1nc(O)c(O)nc12	nt	nt	nt	18µM*
Cn1c(=O)c(=O)n(C)c2cc(S(=O)(=O)N3CCCC3C(=O)Nc3ccc(F)cc3)ccc21 (stereo unspecified)	i	-4%	-11%	2%
Cc1ccccc1C(=O)n1nc(-c2ccco2)nc1NCc1ccc(Cl)cc1	i	?	4%	-25%
Cc1ccc(S(=O)(=O)N2CCCc3cc(NS(=O)(=O)c4ccc(F)c(C)c4)ccc32)cc1	i	-45%	25µM*	?
Nc1nc(Nc2ccccc2)nc2c1ncn2[C@@H]1O[C@H](CO)C(O)[C@H]1O (stereo partly specified)	nt	nt	nt	-4%[53.3 µM]
